This passage reports Potency results from PubChem BioAssay (NCATS).

Results filed as inconclusive are left out. A call without a number means that no potency is given here. The source made the active and inactive calls. Calls come from the whole dose curve; as a rule, active = well fitted cell-killing curve with a large enough effect; inconclusive = small, poorly fitted or top-dose-only effect, or effect the other way; inactive = no such curve, though single readings can be large or run the other way.
Potency is the fitted concentration of half-maximal effect.

The nature of one test: Quantitative High-Throughput drug screen in 47 multiple myeloma cell lines against the NCATS MIPE library collection: Karpas25_ECACC cell viability assay (AID 1918968; note: nearly all actives have a fitted effect of over 35% in size). Conditions: Karpas25 myeloma viability, CellTiter-Glo ATP, 48 h; series mostly up to 45.8 µM. The essentials:
(§1)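 CellTiter-Glo luminescence (ATP) after 48 h compound exposure, 37C/5% CO2; 500 cells/well; MIPE 4.0 approved/investigational drugs pinned in; DMSO = 100%, media only = 0% viability.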
Background: In ATP-based viability assays light output follows the ATP content of the culture.
In the case of `CN1CCN(c2c(F)cc3c(=O)c(C(=O)O)cn(CCF)c3c2F)CC1`, the Potency entry was “inactive”.
On to `Cc1nnc(C(=O)NC(C)(C)c2nc(C(=O)NCc3ccc(F)cc3)c(O)c(=O)n2C)o1`, for which the Potency result was “inactive”.
Still for that read-out and setting: the figure for `COc1cc2ncnc(Nc3cccc(Cl)c3)c2cc1OC` is 20.9 µM (active); for `CCCCOc1ccc(CC(=O)NO)cc1` it is 6.62 µM (active).
Still for that read-out and setting: the entry for `CCOC(=O)c1ccc(OC(=O)CCCCCN=C(N)N)cc1` is “inactive”; for `CCn1cc(C(=O)O)c(=O)c2cc(F)c(N3CCN(C)CC3)cc21` it is “inactive”.
For the molecule `CCOc1cc(N)c(Cl)cc1C(=O)NCC1CN(Cc2ccc(F)cc2)CCO1` (stereo not given), the Potency entry was “inactive”.
Still for that read-out and setting: the result for `Nc1nc(N)c2nc(CNc3ccc(C(=O)NC(CCC(=O)O)C(=O)O)cc3)cnc2n1` (stereo not given) reads “inactive”; that for `N[C@@H](Cc1ccc(O)c(O)c1)C(=O)O`, “inactive”.
As to `CS(=O)(=O)c1ccc([C@@H](O)[C@@H](CO)NC(=O)C(Cl)Cl)cc1`, the Potency was 16.6 µM (active).
As to `C[C@@H]1CN(c2c(F)c(N)c3c(=O)c(C(=O)O)cn(C4CC4)c3c2F)C[C@H](C)N1`, the Potency entry is “inactive”.
Same read-out and setting: the figure for `CC(C)OC(=O)OCOP(=O)(CO[C@H](C)Cn1cnc2c(N)ncnc21)OCOC(=O)OC(C)C` is 14.8 µM (active); for `NC(=O)c1cccnc1` it is “inactive”.
On the same count and under the same terms, the result for `CC1(C)[C@H](C(=O)O)N2C(=O)C[C@H]2S1(=O)=O` reads “inactive”.
Still for that read-out and setting: the result for `CCCN[C@H]1CCc2nc(N)sc2C1` reads 2.09 µM (active).
Turning to `COc1ccc(C(=O)CC(=O)c2ccc(C(C)(C)C)cc2)cc1`, the Potency was 2.35 µM (active).

Another test in a line: Quantitative High-Throughput drug screen in 47 multiple myeloma cell lines against the NCATS MIPE library collection: KMS27_JCRB cell viability assay (AID 1918970). Note: nearly all actives have a fitted effect of over 30% in size. Conditions: KMS27 myeloma cells, CellTiter-Glo ATP viability, 48 h; series mostly up to 45.8 µM. The essentials:
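Each line is seeded at 500 cells per well and treated with library compounds for 48 hours under 37 °C, 5% CO2. CellTiter-Glo is then added for 5 min at room temperature before median relative luminescence is recorded.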
Turning to `CN1CCN(c2c(F)cc3c(=O)c(C(=O)O)cn(CCF)c3c2F)CC1`, the Potency entry is “inactive”.
Still for that read-out and setting: the result for `CC[C@H](C)C(=O)O[C@H]1C[C@@H](C)C=C2C=C[C@H](C)[C@H](CC[C@@H]3C[C@@H](O)CC(=O)O3)[C@H]21` reads “inactive”; that for `CC(C)(Sc1cc(C(C)(C)C)c(O)c(C(C)(C)C)c1)Sc1cc(C(C)(C)C)c(O)c(C(C)(C)C)c1`, “inactive”.
Still for that read-out and setting: the result for `COc1cc2ncnc(Nc3cccc(Cl)c3)c2cc1OC` reads 29.6 µM (active); that for `CCCCOc1ccc(CC(=O)NO)cc1`, 33.2 µM (active); that for `Cc1ccnc2c1NC(=O)c1cccnc1N2C1CC1`, 1.87 µM (active).
Consider `CCn1cc(C(=O)O)c(=O)c2cc(F)c(N3CCN(C)CC3)cc21`, for which the Potency entry is “inactive”.
Still for that read-out and setting: the entry for `CCOc1cc(N)c(Cl)cc1C(=O)NCC1CN(Cc2ccc(F)cc2)CCO1` (stereo not given) is “inactive”; for `C[C@@H](CN1CC(=O)NC(=O)C1)N1CC(=O)NC(=O)C1` it is 3.72 µM (active); for `CCCCc1oc2ccc(NS(C)(=O)=O)cc2c1C(=O)c1ccc(OCCCN(CCCC)CCCC)cc1` it is 14.8 µM (active).
Still for that read-out and setting: the entry for `CS(=O)(=O)c1ccc([C@@H](O)[C@@H](CO)NC(=O)C(Cl)Cl)cc1` is “inactive”.
With `Nc1ccc(S(=O)(=O)Nc2ccccn2)cc1`, the Potency result is “inactive”.
The same measure, in the same setting: the result for `O=C(O)C1CCCN(CCC=C(c2ccccc2)c2ccccc2)C1` (stereo not given) reads “inactive”; that for `S=P(N1CC1)(N1CC1)N1CC1`, 0.469 µM (active).
For the molecule `NC(=O)c1cccnc1`, the Potency is 0.003 µM (active).
Still for that read-out and setting: the result for `O=S(=O)(O)CCS` reads 16.6 µM (active); that for `CCCOc1ccc(C(=O)OCCN(CC)CC)cc1N`, “inactive”.
On the same count and under the same terms, the result for `CN1CCN(c2c(F)cc3c(=O)c(C(=O)O)cn4c3c2OCN4C)CC1` reads “inactive”; that for `Cc1nnc(NS(=O)(=O)c2ccc(N)cc2)s1`, 1.05 µM (active).
Still for that read-out and setting: the figure for `COc1ccc(C(=O)CC(=O)c2ccc(C(C)(C)C)cc2)cc1` is 3.32 µM (active); for `NS(=O)(=O)c1cc2c(cc1Cl)NC(C(Cl)Cl)NS2(=O)=O` (stereo not given) it is “inactive”.

A further test is described as follows: Quantitative High-Throughput drug screen in 47 multiple myeloma cell lines against the NCATS MIPE library collection: KMS12BM_JCRB cell viability assay (AID 1918971). Note: nearly all actives have a fitted effect of over 35% in size. Conditions: KMS12BM myeloma viability, CellTiter-Glo ATP, 48 h; series mostly up to 45.8 µM. The essentials: as §1
Turning to `Cc1nnc(C(=O)NC(C)(C)c2nc(C(=O)NCc3ccc(F)cc3)c(O)c(=O)n2C)o1`, the Potency result is “inactive”.
Still for that read-out and setting: the entry for `CC(C)(Sc1cc(C(C)(C)C)c(O)c(C(C)(C)C)c1)Sc1cc(C(C)(C)C)c(O)c(C(C)(C)C)c1` is “inactive”.
Turning to `COc1cc2ncnc(Nc3cccc(Cl)c3)c2cc1OC`, the Potency was 26.4 µM (active).
On the same count and under the same terms, the result for `CCCCOc1ccc(CC(=O)NO)cc1` reads 20.9 µM (active); that for `Cc1ccnc2c1NC(=O)c1cccnc1N2C1CC1`, “inactive”; that for `CCOC(=O)c1ccc(OC(=O)CCCCCN=C(N)N)cc1`, “inactive”.
On the same count and under the same terms, the figure for `CCn1cc(C(=O)O)c(=O)c2cc(F)c(N3CCN(C)CC3)cc21` is 2.64 µM (active); for `CCCCc1oc2ccc(NS(C)(=O)=O)cc2c1C(=O)c1ccc(OCCCN(CCCC)CCCC)cc1` it is 14.8 µM (active); for `CS(=O)(=O)c1ccc([C@@H](O)[C@@H](CO)NC(=O)C(Cl)Cl)cc1` it is “inactive”.
In the case of `C[C@@H]1CN(c2c(F)c(N)c3c(=O)c(C(=O)O)cn(C4CC4)c3c2F)C[C@H](C)N1`, the Potency result is “inactive”.
Regarding `CC(C)OC(=O)OCOP(=O)(CO[C@H](C)Cn1cnc2c(N)ncnc21)OCOC(=O)OC(C)C`, the Potency was 7.43 µM (active).
Same read-out and setting: the result for `CC1(C)[C@H](C(=O)O)N2C(=O)C[C@H]2S1(=O)=O` reads “inactive”.
On the same count and under the same terms, the figure for `COc1ccc(C(=O)CC(=O)c2ccc(C(C)(C)C)cc2)cc1` is 2.35 µM (active).

A further test can be described thus: Quantitative High-Throughput drug screen in 47 multiple myeloma cell lines against the NCATS MIPE library collection: KMS12PE_JCRB cell viability assay (AID 1918972). Note: nearly all actives have a fitted effect of over 30% in size. Conditions: KMS12PE myeloma viability, CellTiter-Glo ATP, 48 h; series mostly up to 45.8 µM. In outline: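 Viability readout: CellTiter-Glo luminescence following 5 min room-temperature incubation with reagent. Prior exposure: 48 h, 37C, humidified 5% CO2, 500 cells per well.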
Regarding `CN1CCN(c2c(F)cc3c(=O)c(C(=O)O)cn(CCF)c3c2F)CC1`, the Potency entry is “inactive”.
Still for that read-out and setting: the result for `CC[C@H](C)C(=O)O[C@H]1C[C@@H](C)C=C2C=C[C@H](C)[C@H](CC[C@@H]3C[C@@H](O)CC(=O)O3)[C@H]21` reads “inactive”.
On the same count and under the same terms, the result for `O=C(O)c1cn(C2CC2)c2cc(N3CCNCC3)c(F)cc2c1=O` reads “inactive”; that for `COc1cc2ncnc(Nc3cccc(Cl)c3)c2cc1OC`, 20.9 µM (active).
The same measure, in the same setting: the figure for `CCCCOc1ccc(CC(=O)NO)cc1` is 23.5 µM (active); for `Cc1ccnc2c1NC(=O)c1cccnc1N2C1CC1` it is “inactive”.
Regarding `CCOC(=O)c1ccc(OC(=O)CCCCCN=C(N)N)cc1`, the Potency result was “inactive”.
The same measure, in the same setting: the entry for `NC(=O)c1cccc(N)c1` is “inactive”; for `CCn1cc(C(=O)O)c(=O)c2cc(F)c(N3CCN(C)CC3)cc21` it is “inactive”; for `CCOc1cc(N)c(Cl)cc1C(=O)NCC1CN(Cc2ccc(F)cc2)CCO1` (stereo not given) it is “inactive”.
On the same count and under the same terms, the result for `COc1cnc(NS(=O)(=O)c2ccc(N)cc2)nc1` reads 14.8 µM (active); that for `O=S(=O)(c1cccc2cnccc12)N1CCCNCC1`, “inactive”.
As for `C[C@@H](CN1CC(=O)NC(=O)C1)N1CC(=O)NC(=O)C1`, the Potency was 1.66 µM (active).
Same read-out and setting: the entry for `CCC(C)(C)c1ccc(CC(C)CN2C[C@@H](C)O[C@@H](C)C2)cc1` (stereo not given in full) is “inactive”; for `CCCCc1oc2ccc(NS(C)(=O)=O)cc2c1C(=O)c1ccc(OCCCN(CCCC)CCCC)cc1` it is 9.35 µM (active); for `N[C@@H](Cc1ccc(O)c(O)c1)C(=O)O` it is “inactive”.
As to `CS(=O)(=O)c1ccc([C@@H](O)[C@@H](CO)NC(=O)C(Cl)Cl)cc1`, the Potency was 2.35 µM (active).
Same read-out and setting: the result for `Nc1ccc(S(=O)(=O)Nc2ccccn2)cc1` reads “inactive”; that for `C[C@@H]1CN(c2c(F)c(N)c3c(=O)c(C(=O)O)cn(C4CC4)c3c2F)C[C@H](C)N1`, “inactive”; that for `O=C(O)C1CCCN(CCC=C(c2ccccc2)c2ccccc2)C1` (stereo not given), “inactive”.
Same read-out and setting: the result for `S=P(N1CC1)(N1CC1)N1CC1` reads “inactive”; that for `CC(C)OC(=O)OCOP(=O)(CO[C@H](C)Cn1cnc2c(N)ncnc21)OCOC(=O)OC(C)C`, 29.6 µM (active); that for `NC(=O)c1cccnc1`, “inactive”.
Same read-out and setting: the entry for `CC1(C)[C@H](C(=O)O)N2C(=O)C[C@H]2S1(=O)=O` is “inactive”.
Regarding `CCCOc1ccc(C(=O)OCCN(CC)CC)cc1N`, the Potency result was “inactive”.
The same measure, in the same setting: the entry for `CN1CCN(c2c(F)cc3c(=O)c(C(=O)O)cn4c3c2OCN4C)CC1` is “inactive”; for `Cc1nnc(NS(=O)(=O)c2ccc(N)cc2)s1` it is 1.32 µM (active).
The same measure, in the same setting: the figure for `COc1ccc(C(=O)CC(=O)c2ccc(C(C)(C)C)cc2)cc1` is 5.26 µM (active); for `NS(=O)(=O)c1cc2c(cc1Cl)NC(C(Cl)Cl)NS2(=O)=O` (stereo not given) it is “inactive”.
Take `OC(Cn1cncn1)(Cn1cncn1)c1ccc(F)cc1F`: the Potency result was “inactive”.
